Shown are actives, neighbours in structure and some others; about 17% of the full set was active somewhere.
ATXN viability: Viability Counterscreen for Primary qHTS for Inhibitors of ATXN expression. S2 cells (HEK-293 line with an ATXN2-luciferase reporter) viability, CellTiter-Fluor protease fluorescence, 24 h. Potency, µM (series often up to 56.7 µM), actives largely listed as cytotoxic. 400,000 compounds, 0.49% hits; also: nearly all actives have a fitted effect of over 40% in size
ATXN2 expr inh: Primary qHTS for Inhibitors of ATXN expression; Potency, µM (doses to about 57 µM), for inactives: top-dose activity change, negative = inhibition, hits mostly inhibitors; HEK-293 ATXN2-luciferase reporter, luminescence, 24 h; 360,000 compounds, 0.72% hits; also: % is scaled to controls: 0 for no effect and ±100 for the full control effect; nearly all actives have a fitted effect of over 55% in size
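ATXN2-luciferase reporter cells (luciferase flanked by upstream and downstream ATXN2 gene portions) were treated 24 h at 37 °C with compounds at up to 57 uM. SteadyGlo luminescence gave expression; GF-AFC fluorescence gave viability.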
DT40 TDP1 no CPT: qHTS for Inhibitors of human tyrosyl-DNA phosphodiesterase 1 (TDP1): qHTS in cells in absence of CPT; DT40 Tdp1-/- hTDP1 cells, no CPT, ATP luminescence, 48 h; Potency, µM (titrated, usually from 46.2 µM), for the others: at the top dose activity change, negative = growth inhibition, actives largely listed as inhibitors; 420,000 compounds, 15% hits; AID 686978, 2013; also: % is scaled to controls: 0 for no effect and ±100 for the full control effect; nearly all actives have a fitted effect of over 55% in size
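Chicken DT40 Tdp1-/- cells complemented with human TDP1, screened without camptothecin (DMSO vehicle only), 400 cells/well. Compounds pin-transferred, cells incubated at 37 °C for at least 48 hr. Growth read as ATP-dependent luminescence (CellTiter-Glo, 30 min at RT).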
DT40 TDP1 CPT: qHTS for Inhibitors of human tyrosyl-DNA phosphodiesterase 1 (TDP1): qHTS in cells in presence of CPT; chicken DT40 Tdp1-/-;hTDP1 cells + 20 nM CPT, ATP luminescence, 48 h; Potency, µM (top dose mostly 46.2 µM), for inactives: at the highest dose activity change, negative = growth inhibition, most hits filed as inhibitors; 420,000 compounds, 12% hits; AID 686979, 2013; also: % is scaled to controls: 0 for no effect and ±100 for the full control effect; nearly all actives have a fitted effect of over 55% in size
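Chicken DT40 Tdp1-/- cells stably complemented with human TDP1 were seeded at 400 cells/well in medium containing 20 nM camptothecin, exposed to pin-transferred compounds, and grown at 37 °C for at least 48 hr. Viability was read as ATP luminescence.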
TGFb inhibitor: qHTS for Inhibitors of TGF-b; 410,000 compounds, 1.2% hits; HepG2 CAGA-GFP TGF-b/SMAD3 reporter, GFP fluorescence, 18 h; TGF-beta stimulated, 500 pg/mL final; Potency, µM (titrated, usually from 46.1 µM), inactives show at the top dose activity, negative = inhibition, hits mostly inhibitors; also: % is scaled to controls: 0 for no effect and ±100 for the full control effect; nearly all actives have a fitted effect of over 65% in size
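Inhibition was scored as loss of TGF-beta-induced (500 pg/mL final, 18 hours, 37 degrees C) GFP in HEPG2 cells carrying a CAGA-GFP reporter, in DMEM with 1% FBS. Well GFP was summed per cell; Activity was normalised to unstimulated and stimulated DMSO wells, then concentration-response fitting.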
HepG2 tox: qHTS for Inhibitors of TGF-b: Cytotox Counterscreen. HepG2 CAGA-GFP viability, ATP luminescence, 18 h. Potency, µM (top dose mostly 46.1 µM), for inactives: top-dose activity change, negative = cytotoxicity, hits mostly cytotoxic. 410,000 compounds, 0.76% hits. AID 588856, 2011
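CellTiter-Glo luminescence gave cytotoxicity after 18 hours at 37 degrees C. The cells were HepG2 CAGA-GFP in 1% FBS DMEM, stimulated with 500 pg/mL TGF-beta after compound addition. %Activity was normalised to no-cell wells (complete cell-killing) and DMSO (no toxicity), and curves were fitted and classified.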
* hit, by the source's call; i = inactive; ? = inconclusive; . = no result given. Calls follow the shape of the dose curve; as a rule, active = well fitted curve in the direction sought with a large enough effect; inconclusive = small, poorly fitted or top-dose-only effect, or another doubt; inactive = no such curve, though single readings can be large; an effect the other way counts as inactive or inconclusive. Potency is read from the fitted curve at half-maximal effect.

SMILES	ATXN viability	ATXN2 expr inh	DT40 TDP1 no CPT	DT40 TDP1 CPT	TGFb inhibitor	HepG2 tox
Cc1ccc(/C=C(\C#N)C(=O)Nc2c(C)cccc2C)s1	i	3%	21µM*	?	0%	-19%
CN(C)c1ccc(N=Cc2ccnc3ccccc23)cc1	.	.	11µM*	10µM*	0%	-34%
O=[N+]([O-])c1cc2ccccc2c(O)c1O	i	.	?	23µM*	12%	4%
COC(=O)/C=C/c1ccc(C(=O)NCC(=O)N[C@@H](CCC(=O)OC)C(=O)N[C@@H](CC(C)C)C(N)=O)cc1	.	.	2%	-8%	.	.
CC(C)n1c(N2CCN(C(=O)NCc3ccccc3)CC2)nc2ccccc21	i	-5%	23µM*	?	1%	-13%
O=C(COC(=O)c1cccc2c1C(=O)c1ccccc1C2=O)NC1CCCCC1	i	-27%	?	?	?	-8%
CC(C)CNC(=O)C1(C)CCCN1C(=O)c1cccnc1Oc1ccccc1 (stereo unspecified)	i	0%	-8%	-6%	9%	-15%
COc1ccc2cc(C(=O)N(C)CC(=O)Nc3ccccc3Br)ccc2c1	i	4%	-19%	?	-13%	-15%
CCCN1C(=O)c2cc(C(=O)Nc3cccc(C(C)=O)c3)ccc2C1Nc1cccc(C(C)=O)c1 (stereo unspecified)	i	.	15µM*	8.2µM*	-7%	-29%
O=[N+]([O-])c1ccc(N2CCc3ccccc3C2)cc1	?	.	18µM*	?	19%	-19%
CCN1CCN(C(=O)CCc2nnc3ccc(N4CCN(c5cccc(OC)c5)CC4)nn23)CC1	i	.	-22%	-15%	-8%	-27%
COc1cc(-c2nnc(SCC(=O)Oc3ccccc3)o2)cc(OC)c1OC	.	.	5%	-2%	-2%	-8%
c1ccc(-c2ccccc2OCCN2CCCC2)cc1	i	-9%	-11%	7%	2%	1%
COc1ccc(C)cc1S(=O)(=O)NCC(c1cccs1)S(=O)(=O)c1ccc(C)cc1 (stereo unspecified)	.	.	?	23µM*	-22%	-5%
Cc1ccccc1NC(=O)N1CCc2c(sc3c2CCCC3)C1c1ccccc1 (stereo unspecified)	i	-20%	?	?	16%	-14%
CCCC(=O)N(c1ccc2oc(-c3ccccc3)c(C(=O)OCC)c2c1)S(=O)(=O)c1ccc(C)cc1	.	.	5.8µM*	?	-21%	-1%
CCOn1c(=O)c(-c2ccc(Br)cc2)[n+]([O-])c2ccccc21	i	-1%	0%	5%	-14%	-4%
COc1cc(C(CCN2CCN(c3ccccc3)CC2)c2c(OC)cc(OC)c3c(C)cc(=O)oc23)cc(OC)c1OC (stereo unspecified)	?	0%	16µM*	16µM*	?	-30%
COc1ccc(C2=CCCCCC2)cc1OC	i	.	12µM*	?	-8%	-26%
C/C(=N\Nc1ccc(S(=O)(=O)N2CCCCC2)cn1)c1cccc(Br)c1	?	.	3.3µM*	?	?	-1%
CN(C)c1cccc(N(C)C)c1CNC(=O)NC(=O)c1c(F)cccc1F	i	-12%	?	?	?	-30%
